The target in assay [1] is Albumin (Bos taurus) (UniProt P02769). In words: bovine serum albumin binders on microarray, profiling panel, artefact control for SMM control protein annotation, biochemical, small-molecule microarray, Alexa647 label, 635/667 nm fluorescence (AID 1118).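 Also: score merges 667 nm emission intensity and signal-to-noise per printed compound spot.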 The conditions noted are these: BSA-A647 binding, fluorescence 635 nm, higher = more signal.
Assay [2] in a line: small-molecule microarray binders of probe aXIP, primary screen, biochemical, NeuroSMM set, 635/667 nm fluorescence (AID 1119).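 Also: probe is the protein aXip251-270 applied at 1 µg/mL to compound-printed slides; binding of probe to printed compounds measured as 667 nm fluorescence plus signal to noise.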 The following applies: higher = more signal, called active from +8 up or from −8 down.
The nature of assay [3]: small-molecule binders of probe aNOTCH3, primary screen, biochemical, small-molecule microarray, 635/667 nm fluorescence (AID 1120).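 Also: probe is a biotin-tagged antibody raised against NOTCH3 rather than NOTCH3 protein; score merges spot fluorescence near 667 nm with spot signal to noise.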 The conditions noted are these: higher = more signal.
A short description of assay [4]: small-molecule binders of probe aNOTCH2, primary screen, biochemical, small-molecule microarray, 635/667 nm fluorescence (AID 1121).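 Also: score merges feature fluorescence read at 667 nm with its signal to noise.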 The conditions noted are these: higher = more signal.
Assay [5] has as its target Carbonic anhydrase 2 (Homo sapiens) (UniProt P00918). Description: CAII small-molecule binders, profiling panel, biochemical, small-molecule microarray, Alexa647-labelled CAII (AID 1122). The following applies: CAII-A647 binding fluorescence, higher = more signal.
A short description of assay [6]: COS7 lysate on small-molecule microarray, probe aHis, 635 nm (AID 1123).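 Also: z-score combines 667nm fluorescence intensity with signal-to-noise per printed compound spot.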 The following applies: COS7 cell lysate, fluorescence, higher = more signal.
A short description of assay [7]: compound binding in COS7 lysate, probe aLAP1, primary screen, cell lysate, small-molecule microarray (AID 1124).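 Also: lysate comes from COS7 cells expressing LAP1 and is applied at 0.3 µg/mL; score merges spot fluorescence near 667 nm with signal-to-noise over triplicate slides.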 The following applies: probe aLAP1, fluorescence, higher = more signal.
Assay [8] has as its system Sam68 (KHDRBS1). In words: Sam68 small-molecule binders, primary screen, biochemical, small-molecule microarray, 635 nm fluorescence (AID 1125).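 Also: score merges 667 nm channel intensity with signal to noise over triplicate slides.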 The following applies: small-molecule microarray binding, higher = more signal.
Assay [9] relates to Chordin-like protein 2 (CHRDL2). In words: CHRDL2 small-molecule binders, primary screen, biochemical, small-molecule microarray, 635 nm fluorescence (AID 1126).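 Also: printed compound slides probed with Chrdl2 protein at 4 µg/mL for 1 h at 4 C; score merges 667 nm emission intensity with signal to noise over three replicate slides.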 The following applies: small-molecule microarray binding, fluorescence 635 nm; higher = more signal.
The target in assay [10] is Concanavalin-A (Canavalia ensiformis) (UniProt P02866). Description: ConA small-molecule binders, primary screen, artefact control for SMM control protein annotation, biochemical, small-molecule microarray, Alexa647 label, 635 nm (AID 1127).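 Also: z combines 667 nm emission intensity with signal-to-noise across three replicate slides.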 The following applies: ConA-A647 binding fluorescence, higher = more signal.
Chain of Concanavalin-A (Canavalia ensiformis) (P02866 whole entry, looked up): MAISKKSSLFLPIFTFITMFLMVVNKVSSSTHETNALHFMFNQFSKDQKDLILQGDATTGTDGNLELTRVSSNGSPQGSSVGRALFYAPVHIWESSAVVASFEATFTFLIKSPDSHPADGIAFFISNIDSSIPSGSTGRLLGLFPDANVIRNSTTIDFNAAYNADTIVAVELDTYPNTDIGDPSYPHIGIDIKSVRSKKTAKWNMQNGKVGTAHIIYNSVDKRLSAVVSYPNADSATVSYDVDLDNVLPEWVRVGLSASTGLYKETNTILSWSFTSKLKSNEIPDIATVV
A short description of assay [11]: anti-His antibody binders, primary screen, artefact control for SMM control protein annotation, biochemical, small-molecule microarray, 635 nm fluorescence (AID 1128).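 Also: score merges feature fluorescence with signal-to-noise for each printed compound spot.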 The conditions noted are these: anti-His Alexa647 antibody binding, higher = more signal.
The subject of assay [12] is Human papillomavirus type 1a E7 protein (residues 1-88). In words: HPV1a E7 small-molecule binders, primary screen, biochemical, small-molecule microarray, residues 1-88, 635 nm (AID 1129). The following applies: small-molecule microarray binding, fluorescence 635 nm; higher = more signal.
Assay [13] concerns the target Focal adhesion kinase 1 (Homo sapiens) (UniProt Q05397). In words: small-molecule microarray binders of FAK, primary screen, biochemical, 635/667 nm fluorescence, BSA, DTT (AID 1130).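 Also: composite of spot emission at 667 nm and signal to noise over triplicate slides.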 The following applies: PTK2 binding, 635 nm fluorescence, higher = more signal.
Assay [14] deals with Fibrinogen (Alexa647-labelled). In words: fibrinogen binders on compound microarrays, profiling panel, artefact control for SMM control-protein annotation, biochemical, small-molecule microarray, 635/667 nm fluorescence (AID 1131).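 Also: z-score merges 667 nm fluorescence with per-spot signal-to-noise over triplicate slides.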 The conditions noted are these: fibrinogen-A647 binding fluorescence, higher = more signal.
Assay [15] deals with Follistatin (Homo sapiens) (UniProt P19883). Description: follistatin binders on small-molecule microarrays, primary screen, biochemical, small-molecule microarray, 635/667 nm fluorescence (AID 1132). The conditions noted are these: FST binding, 635 nm fluorescence, higher = more signal.
Chain of Follistatin (Homo sapiens) (P19883 whole entry, looked up): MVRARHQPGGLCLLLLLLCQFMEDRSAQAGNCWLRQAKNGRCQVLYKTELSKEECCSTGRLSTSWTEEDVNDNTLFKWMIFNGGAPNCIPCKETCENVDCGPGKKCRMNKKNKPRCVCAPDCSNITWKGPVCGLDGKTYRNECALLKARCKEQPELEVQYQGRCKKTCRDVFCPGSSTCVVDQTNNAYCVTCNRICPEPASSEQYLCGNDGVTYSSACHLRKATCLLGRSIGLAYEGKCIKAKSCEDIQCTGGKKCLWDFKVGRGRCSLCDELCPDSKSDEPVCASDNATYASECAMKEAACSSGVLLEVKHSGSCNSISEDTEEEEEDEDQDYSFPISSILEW
The target of assay [16] is Fibroblast growth factor 2 (Homo sapiens) (UniProt P09038). Description: FGF2 binders on small-molecule microarrays, primary screen, biochemical, small-molecule microarray, 635/667 nm fluorescence (AID 1133). The conditions noted are these: small-molecule microarray binding, FGF2, fluorescence 635/667; higher = more signal.
Chain of Fibroblast growth factor 2 (Homo sapiens) (P09038 whole entry, looked up): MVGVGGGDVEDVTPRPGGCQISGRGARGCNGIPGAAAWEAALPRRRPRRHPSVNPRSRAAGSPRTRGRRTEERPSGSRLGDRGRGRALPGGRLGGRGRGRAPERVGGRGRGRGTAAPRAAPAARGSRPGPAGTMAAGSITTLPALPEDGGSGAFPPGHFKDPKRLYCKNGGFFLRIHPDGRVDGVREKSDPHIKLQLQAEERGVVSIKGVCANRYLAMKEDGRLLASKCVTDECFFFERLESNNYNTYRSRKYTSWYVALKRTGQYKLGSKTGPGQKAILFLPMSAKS
Assay [17] can be described thus: mitochondrial membrane potential change in A549 cells, profiling panel, cell-based, JC-1 fluorescence, basal, 24 h, 100 nL (AID 1138).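 Also: A549 lung adenocarcinoma cells under basal conditions with no added stimulus; test concentration not given here.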 The following applies: higher = more signal.
The test system of assay [18] is Lefty1. In words: Lefty1 binders on small-molecule microarrays, primary screen, biochemical, small-molecule microarray, 635/667 nm fluorescence (AID 1139). The following applies: small-molecule microarray binding, fluorescence 635/667; higher = more signal.
For assay [19], the system named is wheat germ agglutinin (Triticum aestivum), Alexa647-labelled. Description: wheat germ agglutinin binders on compound microarrays, profiling panel, artefact control for SMM control-protein annotation, biochemical, small-molecule microarray, 635/667 nm fluorescence (AID 1140).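 Also: score merges 667 nm feature emission with signal to noise over triplicate slides.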 The conditions noted are these: WGA-A647 binding, 635 nm fluorescence, higher = more signal.

Assay [20] concerns the target Luciferin 4-monooxygenase (Photinus pyralis) (UniProt P08659). In words: firefly luciferase enzyme inhibitors, primary screen, biochemical, luminescence, purified enzyme, 2006 set (AID 1141).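 Also: cell-free assay with purified firefly luciferase at 100 ng per well in PBS; test concentration not given here.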 The following applies: SteadyGlo luminescence, 30 min, higher = more signal, called active from +8 up or from −8 down.

Activity calls are given as the source filed them.

Chain of Luciferin 4-monooxygenase (Photinus pyralis) (P08659 whole entry, looked up): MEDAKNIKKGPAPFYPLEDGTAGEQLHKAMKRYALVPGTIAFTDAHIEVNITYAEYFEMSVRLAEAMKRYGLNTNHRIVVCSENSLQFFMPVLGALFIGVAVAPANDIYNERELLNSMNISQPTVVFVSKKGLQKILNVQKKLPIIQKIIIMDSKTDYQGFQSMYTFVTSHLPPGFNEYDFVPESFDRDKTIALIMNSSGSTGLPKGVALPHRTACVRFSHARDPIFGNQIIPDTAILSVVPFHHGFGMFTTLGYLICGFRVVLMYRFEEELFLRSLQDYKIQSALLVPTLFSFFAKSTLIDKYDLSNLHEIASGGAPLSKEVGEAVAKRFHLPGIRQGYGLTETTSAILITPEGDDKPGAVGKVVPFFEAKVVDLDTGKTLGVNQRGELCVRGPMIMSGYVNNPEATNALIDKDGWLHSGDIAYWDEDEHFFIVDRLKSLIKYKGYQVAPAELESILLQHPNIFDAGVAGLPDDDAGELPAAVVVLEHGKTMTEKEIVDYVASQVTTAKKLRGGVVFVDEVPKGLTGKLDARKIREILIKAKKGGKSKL
Chain of Albumin (Bos taurus) (P02769 whole entry, looked up): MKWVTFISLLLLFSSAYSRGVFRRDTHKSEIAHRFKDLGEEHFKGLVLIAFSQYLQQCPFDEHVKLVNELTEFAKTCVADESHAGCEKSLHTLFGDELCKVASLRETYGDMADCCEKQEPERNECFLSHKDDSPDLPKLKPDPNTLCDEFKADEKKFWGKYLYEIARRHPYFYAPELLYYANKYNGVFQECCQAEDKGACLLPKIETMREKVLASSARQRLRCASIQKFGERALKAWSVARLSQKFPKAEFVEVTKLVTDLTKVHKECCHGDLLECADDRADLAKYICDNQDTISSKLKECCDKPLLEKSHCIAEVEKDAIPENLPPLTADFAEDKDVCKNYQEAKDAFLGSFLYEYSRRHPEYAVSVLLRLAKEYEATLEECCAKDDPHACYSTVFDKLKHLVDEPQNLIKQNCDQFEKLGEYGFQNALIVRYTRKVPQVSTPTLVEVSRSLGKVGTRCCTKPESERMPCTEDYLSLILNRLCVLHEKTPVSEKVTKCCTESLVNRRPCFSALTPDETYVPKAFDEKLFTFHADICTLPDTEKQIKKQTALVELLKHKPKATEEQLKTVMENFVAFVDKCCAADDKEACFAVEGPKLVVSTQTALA
Chain of Focal adhesion kinase 1 (Homo sapiens) (Q05397 whole entry, looked up): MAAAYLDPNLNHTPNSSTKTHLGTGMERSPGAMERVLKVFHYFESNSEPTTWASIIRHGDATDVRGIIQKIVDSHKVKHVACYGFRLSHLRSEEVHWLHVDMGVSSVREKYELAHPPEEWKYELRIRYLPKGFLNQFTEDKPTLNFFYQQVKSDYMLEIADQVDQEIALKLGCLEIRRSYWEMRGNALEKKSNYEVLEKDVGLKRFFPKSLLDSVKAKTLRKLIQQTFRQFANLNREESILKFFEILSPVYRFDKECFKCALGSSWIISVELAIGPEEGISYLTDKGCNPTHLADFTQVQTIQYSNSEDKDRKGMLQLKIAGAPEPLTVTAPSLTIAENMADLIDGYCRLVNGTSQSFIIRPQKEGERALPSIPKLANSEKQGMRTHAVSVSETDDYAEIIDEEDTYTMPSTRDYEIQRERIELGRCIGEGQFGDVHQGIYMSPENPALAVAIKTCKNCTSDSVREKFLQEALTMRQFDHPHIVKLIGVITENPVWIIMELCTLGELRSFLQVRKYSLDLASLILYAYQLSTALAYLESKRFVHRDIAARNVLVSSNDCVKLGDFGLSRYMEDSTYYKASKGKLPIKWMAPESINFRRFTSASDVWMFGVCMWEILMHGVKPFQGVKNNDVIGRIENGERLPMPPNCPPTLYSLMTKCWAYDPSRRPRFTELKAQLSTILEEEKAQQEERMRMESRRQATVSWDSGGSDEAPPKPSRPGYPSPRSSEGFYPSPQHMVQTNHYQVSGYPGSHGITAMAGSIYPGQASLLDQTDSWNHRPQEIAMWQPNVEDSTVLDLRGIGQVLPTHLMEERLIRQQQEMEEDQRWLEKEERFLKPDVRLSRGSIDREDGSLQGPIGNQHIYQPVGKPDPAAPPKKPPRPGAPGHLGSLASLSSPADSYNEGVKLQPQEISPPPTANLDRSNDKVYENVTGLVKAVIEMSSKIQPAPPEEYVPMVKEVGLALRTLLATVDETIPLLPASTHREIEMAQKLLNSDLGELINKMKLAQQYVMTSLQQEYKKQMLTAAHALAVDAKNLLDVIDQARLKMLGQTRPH

`CC(=O)OC[C@H]1O[C@H](CCON=C(C)CCN2CCCc3nc(C)c(C)cc32)C=C[C@@H]1OC(C)=O`: the composite z-score is 0.159 in assay [1]; 0.121 in [3]; -0.0482 in assay [4]; 0.416 in assay [5]; 0.214 in [6]; 0.926 in [7]. Further, the composite z-score is 1.29 in [8]; 0.662 in [9]; 0.672 in assay [10]; 1.22 in [11]; 1.14 in assay [12]; 0.835 in [13]. The composite z-score is 0.441 in [14]; 1.15 in assay [15]; 0.664 in [16]; 0.997 in assay [18]; 0.0722 in [19]. The composite Z-score in assay [2] is -0.01 (inactive). Also, the z-score in assay [17] is -0.349; in [20] it was 0.591 (inactive).

As to `CC(CCC(=O)OC[C@H]1O[C@H](C#Cc2ccccc2)C=C[C@@H]1Oc1ccc(C)cc1)=NOC[C@@H](C)[C@H](OCc1ccccc1)C(C)C`, the composite z-score was -0.607 in assay [1]; -0.325 in assay [3]; -0.226 in assay [4]; -0.0949 in assay [5]; 1.47 in assay [6]; -0.427 in assay [7]. The composite z-score is -1.2 in assay [8]; -0.606 in [9]; -1.14 in [10]; 0.0009 in assay [11]; -0.849 in assay [12]; -0.502 in assay [13]. Moreover, the composite z-score in [14] was -1.36; in assay [15] it was -0.554; in [16], -0.625; in assay [18], -0.295; in [19], -0.726. In addition, the composite Z-score in assay [2] was 0.35 (inactive). Further, the values for the z-score in [17] and in assay [20] were -0.197 and 1.03 (inactive), respectively.

Turning to `COc1ccc2c(c1)O[C@@H](c1cccc(C(F)(F)F)c1)[C@H](O)C2=O`, the composite z-score in assay [1] is 0.442; in assay [3], -0.152; in [4] it was -0.0761; in assay [5], 0.0122; in [6] it was -0.0749; in [7], 0.0318. Further, the composite z-score in assay [8] was found to be 0.642; in assay [9] it was 0.647; in assay [10], 0.494; in assay [11] it was 0.0408; in assay [12] it was 0.584; in assay [13], 0.0103. Also, the composite z-score in assay [14] was determined as 0.289; in assay [15], 0.282; in assay [16], 0.656; in assay [18], 0.309; in [19], 0.408. In assay [2], the composite Z-score is 0.115 (inactive). The z-score in [17] was 0.903; in assay [20] it was 0.335 (inactive).

Consider `CCOC(=O)[C@H](Cc1ccccc1)NC(=O)CCC1CC(OC(=O)NCc2cccc3ccccc23)CC2(CCCC(COC(=O)NCCc3ccc(Cl)cc3)O2)O1` (stereo not given in full), for which the composite z-score is 0.278 in assay [1]; -0.296 in assay [3]; -0.203 in assay [4]; 0.349 in assay [5]; 0.37 in assay [6]; -0.126 in assay [7]. The composite z-score turned out to be 1.08 in assay [8]; 0.253 in assay [9]; 1.03 in [10]; 0.486 in assay [11]; 0.791 in [12]; 0.222 in assay [13]. Moreover, the composite z-score came out at 0.78 in assay [14]; 0.461 in assay [15]; 0.344 in [16]; 0.414 in [18]; 0.556 in assay [19]. Besides, the composite Z-score in [2] is -0.413 (inactive). For the same compound, the z-score was -0.243 in assay [17] and 1.36 (inactive) in assay [20].

Turning to `O=C1[C@H]2[C@H]3[C@H](O)[C@H](O)CC(=NOC[C@@H](O)COCc4ccco4)[C@@H]3CC[C@H]2C(=O)N1C1CCCCC1`, the composite z-score in assay [1] was 0.0451; in assay [3], 0.149; in assay [4], -0.251; in [5], 0.057; in [6] it was -0.39; in assay [7], -0.0177. For the same compound, the composite z-score in assay [8] was 0.827; in assay [9], 1.52; in [10], -0.421; in assay [11], 0.0182; in assay [12], -0.244; in assay [13], -0.569. In addition, the composite z-score in assay [14] is -0.811; in [15] it was 1.22; in assay [16], 1.37; in [18], 1.58; in [19], -0.284. In addition, the composite Z-score in assay [2] was -0.415 (inactive). For the same compound, the z-score in [17] is -0.144; in [20], 0.0055 (inactive).

As for `COC(=O)CC=C[C@@H](C)[C@@H](C=NOC[C@@H](C)[C@H](OCc1ccccc1)C(C)C)OC`, the composite z-score was -0.469 in assay [1]; -0.0647 in assay [3]; -0.124 in assay [4]; -0.12 in [5]; 0.266 in [6]; -0.61 in assay [7]. For the same compound, the composite z-score was 0.447 in assay [8]; 0.386 in assay [9]; 0.102 in [10]; 1.86 in assay [11]; -0.0858 in assay [12]; 0.0285 in assay [13]. The composite z-score is -0.211 in assay [14]; 0.088 in assay [15]; 0.323 in assay [16]; 0.419 in assay [18]; -0.307 in assay [19]. For the same compound, in [2], the composite Z-score was -0.235 (inactive). Besides, the values for the z-score in assay [17] and in assay [20] were -1.01 and -0.698 (inactive), respectively.

Consider `CC(C)(C)N1C(=O)[C@H]2[C@@H]3C(=CC[C@H]2C1=O)C(=O)[C@H]1O[C@H]1[C@H]3O`, for which the composite z-score in [1] is 0.0159; in assay [3] it was -0.0976; in assay [4], -0.154; in assay [5] it was -0.444; in assay [6], -0.511; in assay [7] it was -0.058. Further, the composite z-score in [8] is -0.657; in [9], 1.04; in assay [10], -0.721; in [11], 0.23; in assay [12], -0.137; in assay [13] it was -0.339. The composite z-score in [14] was -1.06; in assay [15], 0.1; in [16], -0.17; in assay [18], -0.0815; in assay [19] it was 0.844. Besides, the composite Z-score in [2] is 0.321 (inactive). Moreover, the z-score in assay [17] was -0.732; in [20], -2.65 (inactive).

For the compound `CC(C)=NOC(C)CN1CCCc2nc(C)c(C)cc21` (stereo not given), the composite z-score in assay [1] was 0.297; in assay [3], 0.0482; in assay [4] it was 0.0037; in [5] it was 0.449; in [6], 1.31; in assay [7], 1.37. In addition, the composite z-score is 0.669 in [8]; 0.74 in assay [9]; 0.788 in assay [10]; -0.0115 in assay [11]; 0.964 in [12]; 0.232 in assay [13]. Also, the composite z-score is 0.484 in assay [14]; 0.724 in [15]; 0.753 in [16]; 0.947 in [18]; 0.323 in assay [19]. Further, the composite Z-score in assay [2] is 0.672 (inactive). The z-score in assay [17] is 0.354; in assay [20] it was 0.57 (inactive).

The values are drawn from PubChem BioAssay.
